Assay results from paper PMC12136788.
Positions count from the first letter of the chain named. Over roughly 5,800 sequences, “enrichment r” has its median near 0.68; the highest 2% begin near 11. Shown is part of a subset that was picked to be rich in the highest values.

T1: UNK ZnF1-6 (called full-length) (human, UniProt Q9C0B0 30-357)
T1 sequence: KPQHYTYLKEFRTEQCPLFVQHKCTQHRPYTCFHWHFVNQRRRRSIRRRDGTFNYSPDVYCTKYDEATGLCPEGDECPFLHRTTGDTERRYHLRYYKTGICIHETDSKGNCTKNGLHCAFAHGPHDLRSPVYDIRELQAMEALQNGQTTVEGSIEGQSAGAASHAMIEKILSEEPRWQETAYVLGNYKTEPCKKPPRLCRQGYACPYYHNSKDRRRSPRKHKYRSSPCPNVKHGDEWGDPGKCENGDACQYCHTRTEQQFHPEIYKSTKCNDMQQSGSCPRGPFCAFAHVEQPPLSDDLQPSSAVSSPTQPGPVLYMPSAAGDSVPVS

B1: chr5:172042892:172042993:-|3pUTR|ENSG00000072786|msi1|FALSE|unique (ssRNA)
RNA: GGGAGUUCUACAGUCCGACGAUCGAUUCUCCCGCUUCAACCUUGAGUAGCUGGGACGACAGAUACAUGCUACUGCACCCAGCUAGGUUAAGGUUCUGUAUACUCUGUCUUUCUAAAGCAAUUCCCUGGAAAUUUUCUCAACAUCAACAGAGGAUUGAGCAUCA
B2: chr12:85264020:85264122:+|3pUTR|ENSG00000133640|unk|FALSE|unique (ssRNA)
RNA: GGGAGUUCUACAGUCCGACGAUCCAUAGUAUUUCAGUUACUUUCCACAGCUGUGUUGCUCAAUAAUAGCAUCCAGUGAACUUUAGUAUUUUUUUGUUUUUCCUGUAUUUUAUUAAAAUAUUUCAUCUAGAGAUAACUGAAGUGCAACAGAGGAUUGAGCAUCA
B3: chr1:32196422:32196614:+|3pUTR|ENSG00000084652|msi1|FALSE|unique (ssRNA)
RNA: GGGAGUUCUACAGUCCGACGAUCACAGUUGUUUCUGUGUCCUGUUCUACCCCCACUCCAGUACAUAACUACUAUGUACUGUGUAGAGCCAUUCUAUAUGCUGAAUGUUCUGCUGUUGCAAACUUGCCAGGGUAUUAGCCAGUGCAACAGAGGAUUGAGCAUCA
B4: chr17:67075675:67075776:-|3pUTR|ENSG00000198265|unk|FALSE|unique (ssRNA)
RNA: GGGAGUUCUACAGUCCGACGAUCAUUCCUUAUUUCCAUAGCCAGUCAAGGAUUCUAACGCUGCUUCCAUCUGAUACUCUUCUUAGAUUCUGCAUCAAAUGCUUAUUUUGACUUACAACAAGCUUACUCUUCCUCAGCAUUACACAACAGAGGAUUGAGCAUCA
B5: chr3:62294137:62294238:+|3pUTR|ENSG00000144724|msi1|FALSE|unique (ssRNA)
RNA: GGGAGUUCUACAGUCCGACGAUCUGAGACCCUUUAGUUAUUCUCCAUUAAUGCUUCUUAGUUUGUAAUACCAUACCUCACAGUAGGUAGAAGAAUGAAAACUUCUGCAGGUGUGUAAUUUUGAAACUAGUCCUCUAAAAAUUCCAACAGAGGAUUGAGCAUCA
B6: chr8:41543231:41543332:+|3pUTR|ENSG00000147536|msi1|total|mutant (ssRNA)
RNA: GGGAGUUCUACAGUCCGACGAUCAAACCAUUAUUAAAUUUCCAUUCUGCAGCAGAAGGCACCUCUGGACGGCUCCCGGCUUGCCGUUUAAUGAAGUAUGUGCUCCCUGCUGUUAACCCGCAGCCCUCCCCAACUCUCCAGCAGCAACAGAGGAUUGAGCAUCA
B7: ENSG00000070961:be:win_5101|3pUTR|ENSG00000070961|bound_else_gene|NA|bound_elsewhere_windowed (ssRNA)
RNA: GGGAGUUCUACAGUCCGACGAUCAUGACCACCAUUGUCUUUGAUACAUUUAUUUUAAUUCUUAAGUGGCCAAAUAACAGAUUAGGUAAAAUGAGAUUACAUGAAAAGGUUCUAAAAUGAUAUAUUUAGAUGCAAUAAUUAACCCAACAGAGGAUUGAGCAUCA
B8: chr19:33301014:33301115:-|3pUTR|ENSG00000245848|unk|FALSE|unique (ssRNA)
RNA: GGGAGUUCUACAGUCCGACGAUCUCCCUGCGAGGAGGGGAGAAUUCUUGGGGCUGAGCUGGGAGCCCGGCAACUCUAGUAUUUAGGAUAACCUUGUGCCUUGGAAAUGCAAACUCACCGCUCCAAUGCCUACUGAGUAGGGGGCAACAGAGGAUUGAGCAUCA
B9: chr8:41543231:41543332:+|3pUTR|ENSG00000147536|msi1|FALSE|unique (ssRNA)
RNA: B6 RNA with C83U, C84A
B10: chr4:138171397:138171528:-|3pUTR|ENSG00000151012|msi1|total|mutant (ssRNA)
RNA: GGGAGUUCUACAGUCCGACGAUCAUUAUGGCAAAGAGGAGAGAAAGAAAUUUAUUUUACAUUGACAUUGCAUUGCUUCCCCUCCGAUACCAAUUCCGAUAACAAACACUCAUGCUUUAAUGGAUUAUACCCAGAGCACUUUGACAACAGAGGAUUGAGCAUCA
B11: chr6:53267885:53267986:-|3pUTR|ENSG00000012660|msi1_unk|FALSE|overlapping (ssRNA)
RNA: GGGAGUUCUACAGUCCGACGAUCUUUAAUGUAAAUCUAAUAGUACUUGUAAUUUCUUUCUGCUUAGAAUCUAAAGAUGUGUUUAGAACCUCUUGUUUAAAAAUAAUAGACUGCUUAUCAUAAAAUCACAUCUCACACAUUUGACAACAGAGGAUUGAGCAUCA
B12: ENSG00000176244:stop:overlap|stop_codon|ENSG00000176244|stop_codon|NA|stop_codon (ssRNA)
RNA: GGGAGUUCUACAGUCCGACGAUCAAGAUGCGACGAGUGCCUAUAUUUCUAAAGCAAAGGAGCUGAUAGAAAAAUACGGAAUUUAGAAUACAGCAUAUGAGGAAUUUUUCCUUUUGAAGACUUCCAAAUGCUAUCAUGACCUAACAACAGAGGAUUGAGCAUCA
B13: chr4:138171397:138171528:-|3pUTR|ENSG00000151012|msi1|FALSE|unique (ssRNA)
RNA: B10 RNA with C83U, C84A, C95U, C96A
B14: chr3:97755980:97756081:+|3pUTR|ENSG00000080224|unk|FALSE|unique (ssRNA)
RNA: GGGAGUUCUACAGUCCGACGAUCUAAUUAAAAAUCUCUUUCCUACCUUUAGUAAUUUGUAGGAUGAACUGUAUGCAUUUAGAUAGAAAUUGCUUUUGUUAAAUUUACAUUUAAACACAUCUUCAUUCACUUAGAGAAGCCAUACAACAGAGGAUUGAGCAUCA
B15: chr3:31636526:31636632:+|3pUTR|ENSG00000163527|unk|FALSE|unique (ssRNA)
RNA: GGGAGUUCUACAGUCCGACGAUCCAAAAUGUGAUGAGAGCUUCUUGAACCGGUAAACUAGUACAGGUCUGAGAAAGACAUAUUAGAAGAAUCAUUAUACUUCCUUGAAUUAUAUUUAUUUUCAUGUUUCUCUAAUGCAAAGAACAACAGAGGAUUGAGCAUCA
B16: chr15:78283234:78283431:-|three_prime_utr|ENSG00000140395|control|control|control (ssRNA)
RNA: GGGAGUUCUACAGUCCGACGAUCUCUCCAGGCUUAUGCUGCAAAGAGAAUGUACGGAUUGAUCAUGACAUUCCUUACCUUCUUAGGCUUGUUUAAAAGAAAUAUAGCAUUUAUUGUAGCAAAGACUUAAAUUUUGUAGAUACACAACAGAGGAUUGAGCAUCA

What follows are binders tested against T1, UNK ZnF1-6 (called full-length) (assay: nsRBNS (natural sequence RNA bind-n-seq); RBNS binding buffer (assumed for nsRBNS): 25 mM Tris pH 7.5, 150 mM KCl, 3 mM MgCl2, 0.01% Triton X-100, 500 ug/ml BSA, 20 U/ml SUPERase-In, 4 C; UNK is unkempt and MSI1 is Musashi-1; names of the RNAs are library labels; protein concentration not given here; high values mean tight binding).

Row | Binder | binding signal [enrichment R]
1 | B1 | 0.494
2 | B2 | 10
3 | B3 | 0.631
4 | B4 | 1.05
5 | B5 | 16.2
6 | B6 | 1.48
7 | B7 | 3.73
8 | B8 | 4.16
9 | B9 | 11.4
10 | B10 | 0.489
11 | B11 | 10.2
12 | B12 | 0.808
13 | B13 | 73.9
14 | B14 | 10.1
15 | B15 | 1.21
16 | B16 | 13.8
